PubChem BioAssay (NCATS)
Results filed as inconclusive are left out. Active and inactive are the calls of the source. Unless noted, calls come from the whole dose curve; as a rule, active = well fitted curve in either direction with a large enough effect (not every such curve was filed as active); inconclusive = small, poorly fitted or top-dose-only effect, or another doubt; inactive = flat fitted curve, though single readings scatter.

Tests used:
[1] = molecular target: Lysosomal acid glucosylceramidase (Homo sapiens) (UniProt P04062); assay: Glucocerebrosidase-p2 (AID 348; in the data active = potency below about 10 µM; note: potency is the fitted concentration of half-maximal effect); conditions: purified GBA, blue fluorogenic substrate, 40 min
How it was run: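 Normal human glucocerebrosidase (0.2 nM) with blue fluorogenic substrate (80 uM final) in citrate/phosphate pH 5.9 with 10mM sodium taurocholate, 0.01% tween-20; 40 min RT, NaOH/glycine stop; fluorescence Ex 365/Em 440; AC50 from a titration from 0.6 nM upwards.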

[2] = AP1 Signaling Pathway (AID 357); conditions: ME-180 AP-1-bla reporter, EGF-induced, beta-lactamase ratio, 5 h; at 7.69 µM (top of the series) unless noted;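 note: ME-180 reporter cells stimulated with EGF at its EC50 level; % is set by controls: 0 for no effect and ±100 for the full control effect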
How it was run: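 A ratiometric CCF4 readout (405 nm excitation; 460 and 530 nm emission) quantified AP-1-driven beta-lactamase in ME-180 cells after 5 h with compound and EC50 EGF; AC50 values were derived for activators and inhibitors.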

[3] = molecular target: Cytochrome P450 1A2 (Homo sapiens) (UniProt P05177); assay: p450-cyp1a2 (AID 410; calls by dose curve; note: potency is the fitted concentration of half-maximal effect;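 for activity change, negative = inhibition: -100% = full effect of reference inhibitor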); conditions: recombinant CYP1A2, luciferin-ME demethylation, luminescence; series mostly up to 57 µM
How it was run: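 20nM CYP1A2, 100uM Luciferin-ME (=Km), 100mM KPO4; cpd 10 min RT; +NADPH regen, 60 min RT; stop/detect 20 min; luminescence. Normalized to furafylline 57 uM = full inhibition.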

[4] = NFAT Signaling Pathway (AID 444); conditions: Jurkat NFAT-bla M1, carbachol, beta-lactamase ratio, 5 h; at 7.69 µM (top of the series) unless noted;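 note: carbachol stimulus at about its EC50 of 1 µM final; % is set by controls: 0 for no effect and ±100 for the full control effect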
How it was run: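 Jurkat cells carrying an NFAT-driven β-lactamase reporter and co-transfected muscarinic M1 receptor were treated with compound plus carbachol (1 uM final, an EC50 level) for 5 h at 37 °C. CCF4 loading followed for 1 h at RT; 460/530 nm ratio gave %activity.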

[5] = Stat Signaling Pathway (AID 446); conditions: ME-180 (cervical carcinoma) SIE beta-lactamase reporter, IL-6 stimulated, 5 h; at 7.69 µM (top of the series) unless noted;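 note: ME-180 cervical cancer cells given 40 pM IL-6 alongside compound; SIE-controlled beta-lactamase reporter measured as 460/530 nm FRET emission ratio; % is set by controls: 0 for no effect and ±100 for the full control effect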
How it was run: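 Overnight-plated ME-180 cells bearing a STAT Inducible Element beta-lactamase reporter; 5 h co-exposure to compound and 40 pM IL-6; values normalized to 300 pM IL-6 and 125 nM JAK inhibitor controls.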

[6] = molecular target: Glucocorticoid receptor (Homo sapiens) (UniProt P04150); assay: GR-EFC Redistribution (AID 451; calls by dose curve; note: potency is the fitted concentration of half-maximal effect); conditions: CHO-K1 GR-EFC translocation, beta-gal luminescence, 2 h
How it was run: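 CHO-K1 cells stably expressing nuclear-localized β-gal enzyme acceptor and GR fused C-terminally to the enzyme donor fragment; ligand-driven nuclear translocation restores β-gal by complementation. Compounds titrated up to 46 uM final, 2 h at 37 °C; luminescence read.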

[7] = molecular target: Mitogen-activated protein kinase 10 (Mus musculus) (UniProt Q61831); assay: JNK3 AlphaScreen Assay (AID 530); conditions: JNK3 lysate, c-Jun phosphorylation; series mostly up to 57.1 µM;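 note: kinase came from lysate of stimulated human HepG2 cells; signal reports phosphorylation of biotinylated GST-cJun 1-79 at Ser73 with 10 µM ATP; % is set by controls: 0 for no effect and ±100 for the full control effect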
How it was run: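 Biotinylated GST-cJun(1-79) served as substrate for JNK3 in HepG2 lysates stimulated with IL-1beta and TNF-alpha. ATP was 10 uM final, pH 7.6. Ser73 phosphorylation was quantified by AlphaScreen (680 nm excitation).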

[8] = molecular target: 3',5'-cyclic-AMP phosphodiesterase 4B (Homo sapiens) (UniProt Q07343); assay: qHTS Assay for Inhibitors of PDE-IV (AID 607; active = well fitted activation curve with a large enough effect in the main read-out, with a control signal flat, not every such curve was filed as active; note: % of control where 0% means no effect); conditions: HEK293 ACTOne CNG channel cells, membrane potential fluorescence; series mostly up to 22.9 µM
How it was run: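 Live HEK293 cells with a modified cyclic nucleotide-gated (CNG) channel report intracellular cAMP via membrane-potential dye fluorescence (ex 535/em 590 nm). Endogenous PDE-IV was targeted. Compounds were tested at up to 22.9 uM final; RO 20-1724 100 uM served as control.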

[9] = qHTS Assay for Lipid Storage Modulators (AID 1519; calls by dose curve); conditions: Drosophila S3 cells, BODIPY lipid droplet/cell ratio, laser cytometry, cells loaded with oleic acid; for activity change, negative = inhibition: at 57.5 µM (top of the series)
How it was run: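 Cells seeded at 5,000 per well were treated with compounds over a concentration series and loaded with oleic acid (400 uM, as added). Lipid droplet fluorescence (488 nm excitation, 500-530 nm channel) was read by laser-scanning cytometry and normalized to 20 uM Triacsin C.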

[10] = Primary qHTS for small molecule stabilizers of the endoplasmic reticulum resident proteome: Secreted ER Calcium Modulated Protein (SERCaMP) assay (AID 1508630; active = well fitted inhibition curve with a large enough effect; note: % is set by controls: 0 for no effect and ±100 for the full control effect); conditions: SH-SY5Y GLuc-SERCaMP (Gaussia luciferase released on ER calcium loss) secretion, thapsigargin, luminescence; series mostly up to 38.4 µM
How it was run: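 The SH-SY5Y reporter protocol was run at 3 concentrations up to 38.3 uM (primary) or 11 concentrations (follow-up): 16 h compound, 100 nM thapsigargin for 4 h, then extracellular luciferase luminescence.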

[11] = molecular target: Cytochrome P450 2C9 (Homo sapiens) (UniProt P11712); assay: qHTS Assay for Inhibitors and Substrates of Cytochrome P450 2C9 (AID 883; active = well fitted inhibition curve with a large enough effect; note: % is set by controls: 0 for no effect and ±100 for the full control effect; nearly all actives have a fitted effect of over 60% in size); conditions: recombinant CYP2C9, luciferin-H luminescence, 60 min; series mostly up to 57.1 µM
How it was run: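 Human CYP2C9 (10nM) hydroxylated Luciferin-H (100uM, at its KM) to luciferin in 25mM KPO4. Compound was preincubated 10 min at 37C, then NADPH regeneration started a 60 min reaction at 37C. Luminescence was read after detection reagent, normalized to 57uM sulphaphenazole.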

[12] = molecular target: Cytochrome P450 3A4 (Homo sapiens) (UniProt P08684); assay: qHTS Assay for Inhibitors and Substrates of Cytochrome P450 3A4 (AID 884; active = well fitted inhibition curve with a large enough effect; note: % is set by controls: 0 for no effect and ±100 for the full control effect; nearly all actives have a fitted effect of over 50% in size); conditions: recombinant CYP3A4, Luciferin-PPXE luminescence; series mostly up to 57.1 µM
How it was run: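 Luminescent readout of luciferin produced by CYP3A4 (20 nM) dealkylation of Luciferin-PPXE, 25 uM (its KM). NADPH-driven reaction ran 60 min at RT after 10 min compound preincubation; data scaled to 57 uM ketoconazole as 100% inhibition.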

[13] = molecular target: Cytochrome P450 2D6 (Homo sapiens) (UniProt P10635); assay: qHTS Assay for Inhibitors and Substrates of Cytochrome P450 2D6 (AID 891; active = well fitted inhibition curve with a large enough effect;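 note: luciferin methyl ether substrate demethylated by CYP2D6 with NADPH regeneration; % is set by controls: 0 for no effect and ±100 for the full control effect; nearly all actives have a fitted effect of over 60% in size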); conditions: recombinant CYP2D6, luciferin-ME EGE luminescence; series mostly up to 57.1 µM
How it was run: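 Luminescent read-out of luciferin formed by 5 nM human CYP2D6 demethylating 30 uM Luciferin-ME EGE (Km level) over 60 min at room temperature after NADPH regeneration addition. Data normalized to full inhibition by 1.43 uM quinidine.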

[14] = molecular target: Cytochrome P450 2C19 (Homo sapiens) (UniProt P33261); assay: qHTS Assay for Inhibitors and Substrates of Cytochrome P450 2C19 (AID 899; active = well fitted inhibition curve with a large enough effect; note: % is set by controls: 0 for no effect and ±100 for the full control effect; nearly all actives have a fitted effect of over 60% in size); conditions: recombinant CYP2C19, luciferin-H EGE luminescence; series mostly up to 57.1 µM
How it was run: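 Human CYP2C19 (5nM) with Luciferin-H EGE at 10uM (its KM) in 50mM KPO4 was preincubated with compound for 10 min at 37C. NADPH regeneration started a 60 min 37C reaction. Luciferin was read by luminescence, normalized to 57uM ketoconazole.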

[15] = measured here: cell count channel max response
[16] = measured here: lipid channel max response

Sequence of Glucocorticoid receptor (Homo sapiens) (P04150 whole entry, looked up, the tested form may be a part): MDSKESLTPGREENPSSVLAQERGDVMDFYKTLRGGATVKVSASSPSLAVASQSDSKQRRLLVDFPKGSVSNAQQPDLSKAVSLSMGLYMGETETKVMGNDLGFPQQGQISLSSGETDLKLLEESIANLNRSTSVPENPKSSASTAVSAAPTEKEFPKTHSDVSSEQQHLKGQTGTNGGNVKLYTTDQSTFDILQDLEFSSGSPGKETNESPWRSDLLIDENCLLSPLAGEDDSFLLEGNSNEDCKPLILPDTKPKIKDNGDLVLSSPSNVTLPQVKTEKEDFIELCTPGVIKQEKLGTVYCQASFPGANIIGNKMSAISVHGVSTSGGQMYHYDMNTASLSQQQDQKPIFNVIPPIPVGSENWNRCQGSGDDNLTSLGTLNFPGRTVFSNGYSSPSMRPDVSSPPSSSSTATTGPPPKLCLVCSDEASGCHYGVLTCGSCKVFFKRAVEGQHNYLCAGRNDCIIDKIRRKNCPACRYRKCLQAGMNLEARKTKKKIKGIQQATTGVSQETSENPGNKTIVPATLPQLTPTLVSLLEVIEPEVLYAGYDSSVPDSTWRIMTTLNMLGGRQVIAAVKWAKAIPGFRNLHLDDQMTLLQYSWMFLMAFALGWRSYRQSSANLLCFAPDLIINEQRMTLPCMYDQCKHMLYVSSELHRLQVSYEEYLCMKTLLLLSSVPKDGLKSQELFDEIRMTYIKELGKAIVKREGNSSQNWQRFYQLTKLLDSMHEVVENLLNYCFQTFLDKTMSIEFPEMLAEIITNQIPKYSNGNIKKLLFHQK
Sequence of 3',5'-cyclic-AMP phosphodiesterase 4B (Homo sapiens) (Q07343 whole entry, looked up): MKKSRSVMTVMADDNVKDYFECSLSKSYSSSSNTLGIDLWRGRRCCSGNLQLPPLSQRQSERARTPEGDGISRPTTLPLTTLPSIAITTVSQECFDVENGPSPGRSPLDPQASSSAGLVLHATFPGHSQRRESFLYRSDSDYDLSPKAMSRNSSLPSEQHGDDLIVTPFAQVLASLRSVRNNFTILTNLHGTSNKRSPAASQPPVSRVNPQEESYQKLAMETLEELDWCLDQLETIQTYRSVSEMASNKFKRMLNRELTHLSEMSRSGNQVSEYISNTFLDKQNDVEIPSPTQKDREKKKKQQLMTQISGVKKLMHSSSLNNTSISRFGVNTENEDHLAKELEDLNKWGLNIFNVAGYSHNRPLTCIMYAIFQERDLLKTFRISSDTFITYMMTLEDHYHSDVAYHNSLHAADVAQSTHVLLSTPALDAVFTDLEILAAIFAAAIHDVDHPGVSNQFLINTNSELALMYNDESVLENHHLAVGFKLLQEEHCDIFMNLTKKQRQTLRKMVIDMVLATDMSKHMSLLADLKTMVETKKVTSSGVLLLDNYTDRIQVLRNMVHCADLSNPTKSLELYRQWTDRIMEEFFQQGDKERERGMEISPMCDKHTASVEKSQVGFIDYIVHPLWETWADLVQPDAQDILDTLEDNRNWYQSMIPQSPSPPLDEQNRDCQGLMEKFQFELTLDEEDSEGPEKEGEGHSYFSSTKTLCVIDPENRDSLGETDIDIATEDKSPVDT
Sequence of Lysosomal acid glucosylceramidase (Homo sapiens) (P04062 whole entry, looked up): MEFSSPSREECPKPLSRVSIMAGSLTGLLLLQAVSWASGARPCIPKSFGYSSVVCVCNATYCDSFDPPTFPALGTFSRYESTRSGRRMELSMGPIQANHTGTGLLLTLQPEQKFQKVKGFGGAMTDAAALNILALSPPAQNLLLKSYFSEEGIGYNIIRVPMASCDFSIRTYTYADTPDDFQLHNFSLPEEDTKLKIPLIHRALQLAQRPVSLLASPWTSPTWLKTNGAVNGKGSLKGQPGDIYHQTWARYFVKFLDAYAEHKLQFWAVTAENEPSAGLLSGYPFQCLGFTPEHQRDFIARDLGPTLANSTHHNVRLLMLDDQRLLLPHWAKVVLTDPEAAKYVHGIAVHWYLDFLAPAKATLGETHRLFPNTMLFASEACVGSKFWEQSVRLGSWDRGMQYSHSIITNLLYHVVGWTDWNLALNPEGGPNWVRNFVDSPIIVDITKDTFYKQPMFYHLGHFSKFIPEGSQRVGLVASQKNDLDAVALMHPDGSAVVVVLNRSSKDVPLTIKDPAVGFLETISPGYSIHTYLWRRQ
Sequence of Cytochrome P450 1A2 (Homo sapiens) (P05177 whole entry, looked up): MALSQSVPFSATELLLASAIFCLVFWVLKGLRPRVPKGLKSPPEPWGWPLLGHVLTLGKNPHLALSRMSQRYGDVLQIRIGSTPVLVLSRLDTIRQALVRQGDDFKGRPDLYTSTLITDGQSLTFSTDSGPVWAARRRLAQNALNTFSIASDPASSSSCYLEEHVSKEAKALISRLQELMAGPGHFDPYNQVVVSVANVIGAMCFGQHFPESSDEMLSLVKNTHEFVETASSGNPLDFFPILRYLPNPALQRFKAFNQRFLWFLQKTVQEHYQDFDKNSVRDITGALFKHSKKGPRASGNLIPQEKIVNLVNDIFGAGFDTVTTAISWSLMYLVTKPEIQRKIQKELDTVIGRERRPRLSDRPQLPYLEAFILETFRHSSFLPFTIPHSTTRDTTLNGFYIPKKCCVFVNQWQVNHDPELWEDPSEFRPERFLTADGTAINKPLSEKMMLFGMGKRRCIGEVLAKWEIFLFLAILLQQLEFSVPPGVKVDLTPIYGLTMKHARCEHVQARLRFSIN
Sequence of Cytochrome P450 2C9 (Homo sapiens) (P11712 whole entry, looked up): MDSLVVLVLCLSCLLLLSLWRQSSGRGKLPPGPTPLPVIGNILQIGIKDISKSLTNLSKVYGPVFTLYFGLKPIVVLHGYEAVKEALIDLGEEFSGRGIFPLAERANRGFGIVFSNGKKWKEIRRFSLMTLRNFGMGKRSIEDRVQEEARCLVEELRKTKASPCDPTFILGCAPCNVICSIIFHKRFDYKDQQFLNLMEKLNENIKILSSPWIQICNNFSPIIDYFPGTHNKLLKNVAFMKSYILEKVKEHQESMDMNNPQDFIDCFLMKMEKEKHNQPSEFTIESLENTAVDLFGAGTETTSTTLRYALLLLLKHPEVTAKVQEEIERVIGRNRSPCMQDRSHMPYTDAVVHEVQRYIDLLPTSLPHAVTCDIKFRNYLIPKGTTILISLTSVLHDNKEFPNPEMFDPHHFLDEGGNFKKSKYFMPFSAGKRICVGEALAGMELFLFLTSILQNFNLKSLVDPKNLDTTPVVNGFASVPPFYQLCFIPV
Sequence of Cytochrome P450 2D6 (Homo sapiens) (P10635 whole entry, looked up): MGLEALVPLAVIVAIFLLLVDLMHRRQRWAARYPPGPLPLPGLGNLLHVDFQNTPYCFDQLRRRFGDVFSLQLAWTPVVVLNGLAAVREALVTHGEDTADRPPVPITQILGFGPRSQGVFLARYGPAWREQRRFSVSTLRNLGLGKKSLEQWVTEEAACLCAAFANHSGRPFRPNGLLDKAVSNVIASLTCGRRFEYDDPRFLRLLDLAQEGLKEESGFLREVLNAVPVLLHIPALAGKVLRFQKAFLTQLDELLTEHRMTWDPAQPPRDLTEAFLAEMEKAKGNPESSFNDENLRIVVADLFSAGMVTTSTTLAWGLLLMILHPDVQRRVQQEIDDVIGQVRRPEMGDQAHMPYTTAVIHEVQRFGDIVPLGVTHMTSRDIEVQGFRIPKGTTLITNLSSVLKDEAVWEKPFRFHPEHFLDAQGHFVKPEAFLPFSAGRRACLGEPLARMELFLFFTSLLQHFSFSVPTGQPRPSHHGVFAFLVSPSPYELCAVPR
Sequence of Cytochrome P450 2C19 (Homo sapiens) (P33261 whole entry, looked up): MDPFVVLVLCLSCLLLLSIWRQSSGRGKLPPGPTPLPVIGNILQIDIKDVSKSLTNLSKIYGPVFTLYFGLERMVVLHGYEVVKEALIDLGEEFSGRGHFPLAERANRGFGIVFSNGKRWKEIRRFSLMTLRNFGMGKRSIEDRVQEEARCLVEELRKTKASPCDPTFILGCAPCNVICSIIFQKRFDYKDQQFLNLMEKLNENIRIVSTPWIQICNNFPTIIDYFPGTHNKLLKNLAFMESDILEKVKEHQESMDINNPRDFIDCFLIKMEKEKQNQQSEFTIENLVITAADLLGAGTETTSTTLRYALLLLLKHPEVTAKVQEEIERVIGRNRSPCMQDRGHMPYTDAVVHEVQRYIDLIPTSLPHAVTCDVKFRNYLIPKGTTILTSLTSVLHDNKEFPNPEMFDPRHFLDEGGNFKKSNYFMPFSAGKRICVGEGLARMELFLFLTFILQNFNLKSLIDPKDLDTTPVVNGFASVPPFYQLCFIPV
Sequence of Cytochrome P450 3A4 (Homo sapiens) (P08684 whole entry, looked up): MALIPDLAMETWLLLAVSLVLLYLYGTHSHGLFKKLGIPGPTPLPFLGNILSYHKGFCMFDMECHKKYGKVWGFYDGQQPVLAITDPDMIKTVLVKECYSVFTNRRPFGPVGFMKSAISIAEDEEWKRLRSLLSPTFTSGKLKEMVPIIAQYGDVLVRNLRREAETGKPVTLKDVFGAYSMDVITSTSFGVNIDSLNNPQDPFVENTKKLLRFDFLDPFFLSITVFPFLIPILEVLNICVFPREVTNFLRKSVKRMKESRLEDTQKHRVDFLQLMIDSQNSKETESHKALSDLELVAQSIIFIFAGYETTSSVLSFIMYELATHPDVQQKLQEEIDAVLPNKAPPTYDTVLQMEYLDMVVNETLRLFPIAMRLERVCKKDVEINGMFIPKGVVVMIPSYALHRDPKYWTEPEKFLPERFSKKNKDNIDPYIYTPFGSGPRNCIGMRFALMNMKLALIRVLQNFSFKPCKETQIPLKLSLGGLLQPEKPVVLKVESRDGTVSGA

CS(=O)(=O)N1CCC[C@@]2(CCN(Cc3nccs3)C2)C1
inactive: Potency [1] > 11.4 µM | activity change, negative = inhibition [2] -5.88% | Potency [3] | activity change, negative = inhibition [4] 5.31% | activity, negative = inhibition [5] 4.77% | Potency [6] > 46 µM | outcome [7] | Potency [8] | activity change, negative = inhibition [9] 7.12% | Potency [10]
9.38%: max response [9, 15]
20.5%: max response [9, 16]

O=C(c1csnn1)N1CCC2(CC1)CCN(c1ncccn1)CC2
6.88%: max response [9, 16]
-0.155%: max response [9, 15]
inactive: Potency [1] > 11.4 µM | activity change, negative = inhibition [2] -14.3% | Potency [3] | activity change, negative = inhibition [4] 1.39% | activity, negative = inhibition [5] -5.07% | Potency [6] > 46 µM | outcome [7] | Potency [8] | activity change, negative = inhibition [9] 4.97% | Potency [10]

O=C(Nc1cccc(F)c1)N1CCC2(CC1)CCN(C(=O)c1cnccn1)CC2
inactive: Potency [1] > 11.4 µM | activity change, negative = inhibition [2] -10.4% | Potency [3] | activity change, negative = inhibition [4] 20.5% | activity, negative = inhibition [5] -10.8% | Potency [6] > 46 µM | outcome [7] | Potency [8] | activity change, negative = inhibition [9] 3.08% | Potency [10]
11.7%: max response [9, 15]
15.9%: max response [9, 16]

COc1ccc(C(=O)N2CCC3(CC2)CN(C(=O)Nc2ccccc2)C3)cc1
17.6%: max response [9, 16]
inactive: Potency [1] > 11.4 µM | activity change, negative = inhibition [2] -1.19% | activity change, negative = inhibition [4] 22.2% | activity, negative = inhibition [5] -10.2% | Potency [6] > 46 µM | outcome [7] | Potency [8] | activity change, negative = inhibition [9] 5.49% | Potency [10]
active: Potency [3] 25.1 µM
8.4%: max response [9, 15]

O=C(c1ccncc1)N1CCC2(CC1)CN(c1ncccn1)C2
22.4%: max response [9, 15]
23.6%: max response [9, 16]
active: Potency [3] 6.31 µM
inactive: Potency [1] > 11.4 µM | activity change, negative = inhibition [2] 7.49% | activity change, negative = inhibition [4] 6.22% | activity, negative = inhibition [5] -10.2% | Potency [6] > 46 µM | outcome [7] | Potency [8] | activity change, negative = inhibition [9] 0.437% | Potency [10]

COCC(=O)N1CCC2(CC1)CN(Cc1cc(C(F)(F)F)cc(C(F)(F)F)c1)C2
inactive: Potency [1] > 11.4 µM | activity change, negative = inhibition [2] 11% | activity change, negative = inhibition [4] 23.6% | activity, negative = inhibition [5] -2.63% | Potency [6] > 46 µM | outcome [7] | Potency [8] | activity change, negative = inhibition [9] -7.21% | Potency [10]
25.1%: max response [9, 15]
active: Potency [3] 25.1 µM
17.9%: max response [9, 16]

CC(C)CN1CCC2(CC1)CCN(C(=O)c1csnn1)CC2
-3.14%: max response [9, 15]
-1.99%: max response [9, 16]
inactive: Potency [1] > 11.4 µM | activity change, negative = inhibition [2] -3.75% | Potency [3] | activity change, negative = inhibition [4] -21.7% | activity, negative = inhibition [5] -16.4% | Potency [6] > 46 µM | outcome [7] | Potency [8] | activity change, negative = inhibition [9] -1.92% | Potency [10]

FC(F)(F)c1cc(CN2CC3(CCNCC3)C2)cc(C(F)(F)F)c1
inactive: Potency [1] > 11.4 µM | activity change, negative = inhibition [2] -6.77% | Potency [3] | activity change, negative = inhibition [4] 10.6% | activity, negative = inhibition [5] 3.31% | Potency [6] > 46 µM | outcome [7] | Potency [8] | activity change, negative = inhibition [9] -2.16% | Potency [10]
-13.5%: max response [9, 16]
-18%: max response [9, 15]

COC(=O)N1CCC2(CC1)CN(C(=O)Nc1cccc(C#N)c1)C2
8.67%: max response [9, 16]
inactive: Potency [1] > 11.4 µM | activity change, negative = inhibition [2] 2.52% | Potency [3] | activity change, negative = inhibition [4] 6.57% | activity, negative = inhibition [5] -1.88% | Potency [6] > 46 µM | outcome [7] | Potency [8] | activity change, negative = inhibition [9] 4.73% | Potency [10]
-0.334%: max response [9, 15]

COCC(=O)N1CCC[C@@]2(CCN(C(=O)Nc3cccc(C#N)c3)C2)C1
21.6%: max response [9, 16]
inactive: Potency [1] > 11.4 µM | activity change, negative = inhibition [2] 0.866% | Potency [3] | activity change, negative = inhibition [4] -2.97% | activity, negative = inhibition [5] 2.49% | Potency [6] > 46 µM | outcome [7] | Potency [8] | Potency [11] | Potency [12] | Potency [13] | Potency [14] | activity change, negative = inhibition [9] 4.94% | Potency [10]
13.7%: max response [9, 15]

COC(=O)N1CCC2(CCN(C(=O)Nc3ccccc3)CC2)CC1
inactive: Potency [1] > 11.4 µM | activity change, negative = inhibition [2] -4.41% | Potency [3] | activity change, negative = inhibition [4] 4.8% | activity, negative = inhibition [5] 0.0402% | Potency [6] > 46 µM | outcome [7] | Potency [8] | activity change, negative = inhibition [9] 5.74% | Potency [10]
17.4%: max response [9, 16]
8.07%: max response [9, 15]

COC(=O)N1CCC2(CC1)CN(C(=O)Nc1ccccc1)C2
inactive: Potency [1] > 11.4 µM | activity change, negative = inhibition [2] -8.08% | Potency [3] | activity change, negative = inhibition [4] 8.68% | activity, negative = inhibition [5] 1.2% | Potency [6] > 46 µM | outcome [7] | Potency [8] | activity change, negative = inhibition [9] 5.14% | Potency [10]
-8.35%: max response [9, 16]
-14.6%: max response [9, 15]

Cc1noc(C)c1C(=O)N1CCC2(CC1)CN(C(=O)Nc1cccc(F)c1)C2
-7.63%: max response [9, 15]
-0.901%: max response [9, 16]
inactive: Potency [1] > 11.4 µM | activity change, negative = inhibition [2] 6.42% | Potency [3] | activity change, negative = inhibition [4] 19.9% | activity, negative = inhibition [5] 0.457% | Potency [6] > 46 µM | outcome [7] | Potency [8] | activity change, negative = inhibition [9] 1.43% | Potency [10]

Cc1noc(C)c1C(=O)N1CCC2(CCCN(C(=O)NC(C)C)C2)CC1
10.1%: max response [9, 16]
inactive: Potency [1] > 11.4 µM | activity change, negative = inhibition [2] 10.5% | Potency [3] | activity change, negative = inhibition [4] 8.68% | activity, negative = inhibition [5] -2.07% | Potency [6] > 46 µM | outcome [7] | Potency [8] | Potency [11] | activity change, negative = inhibition [9] 6.76% | Potency [10]
0.437%: max response [9, 15]
